Measurements from PubChem BioAssay (EPA / NIEHS).
Calls of active or inactive are those of the source. The calls were made as follows: active = hit-call score of the fitted dose curve at least 0.9, where 1 is the maximum; inactive = score below 0.9.

Assay: CCTE_Padilla_ZF_Score.Edema: CCTE's 144 Hour Post-fertilization zebrafish Assay Score for Edema Malformation, Padilla Lab (AID 2284406)
Experimental: CCTE_Padilla_ZF_Phenotype_Score is a whole embryo, multiplexed assay using zebrafish ova exposed for 144 hours post fertilization on a 96-well plate.CCTE_Padilla_ZF_Score.Edema is one of one assay component(s) measured or calculated from the CCTE_Padilla_ZF_Phenotype_Score assay. It is designed to make measurements of zebrafish development as detected with brightfield microscopy of developing zebrafish embryos.Data from the assay component CCTE_Padilla_ZF_Score.Edema was analyzed into 1 assay endpoints. This assay endpoint, CCTE_Padilla_ZF_Score.Edema, was analyzed in the positive analysis fitting direction relative to DMSO as the negative control and baseline of activity. Using a type of viability reporter, gain-of-signal activity can be used to understand changes in developmentals as they relate to the whole embryo. To generalize the intended target to other relatable targets, this assay endpoint is annotated to the zebrafish development intended target family, where the subfamily is embryonic edema.
Zebrafish husbandry: Wild type adult zebrafish (Danio rerio; undefined outbred stock obtained from Aquatic Research Organisms, Hampton, NH, 03842) were housed in an AAALAC-approved animal facility at 28C with a 14:10 h light: dark cycle (lights on at 08:30 h). Adult fish (2-3 females per male; density = 15-20 adults per tank) were kept in one of several 9-liter (L) flow-through colony tanks (Aquaneering Inc., San Diego, CA). All adults in a colony tank were placed in a 2 L (static) breeding tank (Aquatic Habitats, Apopka, FL) one hour prior to light onset. Typically, adults from two to three colony tanks were mated on the same day. Two hours after light onset the adults were returned to the colony tank. All embryos were gathered from each breeder tank, pooled, and placed in a 28C water bath for 2 h, followed by two washes with 0.06% bleach (v/v) in 10% Hanks' Balanced Salt Solution (13.7 mM NaCl 0.54 mM KCl, 25 uM Na2HPO4, 130 uM CaCl2 100 um MgSO4 and 420 um NaHCO3,), hereafter referred to as Hanks' solution, for 5 min in order to remove any residual bacteria or fungi. Immediately following washing, the embryos were examined, and healthy embryos were separated from dead or unfertilized eggs and moved into fresh Hanks'. Chemical exposures: Zebrafish embryos were exposed in 96-well plates. Between 6- and 8-hours post fertilization (hpf), healthy embryos (with chorions) were transferred, one embryo per well, into 96 well (0.5 mL) microtiter plates (Cell Culture-Treated, Flat-Bottom Microplate 96 well [Corning Costar, Kennebunk, ME; Cat 09-761-145]) filled with 200 uL of Hanks' solution. A random number generator was used to assign the order in which the rows of embryos were plated in 96 well plates each week. After plating, the embryos were dosed with 0.8 uL of the chemical dosing solution then immediately sealed with AlumaSeal II (Excel Scientific Inc, Victorville, CA) to prevent volatilization of the chemicals, and then placed in a leakproof secondary container. These containers were placed in an incubator maintained on a 14:10 h light: dark cycle at 26C for rearing. On 5 dpf, live larvae were gently moved out of the plate with test chemicals and into a new 96 well mesh plate (Millipore Corp., Bedford, MA) with just the Hanks' solution. Once within the mesh well plate, the animals were rinsed with 400 uL of fresh Hanks' three times, and then the plates were covered with a non-adhesive material (Microseal A, BioRad, Hercules, CA), plate lid added, and then plate sides wrapped in Parafilm (PM992, Bermis Company, Neenah, WI), and returned to the incubator. This rinse on 5 dpf was conducted to lessen the possible exposure of the human assessors to the chemicals during detailed examination of each larva at 6 dpf.Larval assessments: On 6 dpf between 8 and 10 AM, two individual assessors, blinded to the chemical treatments, independently examined each larva for mortality, hatching status, and malformations using an Olympus SZH10 stereo microscope. […]

SMILES | AC50 | outcome
C=CC(=O)OCC(F)(F)C(F)(F)C(F)(F)C(F)(F)COC(=O)C=C | 4.88 µM (active) | –
FC(F)(F)C(F)(F)CNCC(F)(F)C(F)(F)F | – | inactive
O=S(=O)(OCCOC(F)(F)F)C(F)(F)F | – | inactive
FC(F)(F)C(F)(F)C(F)(F)CI | – | inactive
O=C(O)C(F)(F)C(F)(F)C(F)(F)C(F)(F)F | – | inactive
FC(F)(F)C(F)(F)C(F)(F)C(F)(F)CCI | – | inactive
FC(F)(F)C(F)(F)C(F)(F)N(C(F)(F)C(F)(F)C(F)(F)F)C(F)(F)C(F)(F)C(F)(F)F | – | inactive
OCCCC(F)(F)C(F)(F)C(F)(F)C(F)(F)C(F)(F)C(F)(F)C(F)(F)F | 36.4 µM (active) | –
FC(F)(F)C(F)(F)C(F)(F)C(F)(F)C(F)(F)C(F)(F)C(F)(F)I | 10.2 µM (active) | –
C=C(C)C(=O)OCCC(F)(F)C(F)(F)C(F)(F)C(F)(F)C(F)(C(F)(F)F)C(F)(F)F | – | inactive
FC(F)(F)C(F)(F)C(F)(F)C(F)(F)C(F)(F)C(F)(F)CC1CO1 (stereo not given) | – | inactive
O=C(O)C(F)(OC(F)(F)C(F)(OC(F)(F)C(F)(F)C(F)(F)F)C(F)(F)F)C(F)(F)F (stereo not given) | – | inactive
FC(F)(F)C(F)(F)C(F)(F)C(F)(F)C(F)(F)C(F)(F)C(F)(F)C(F)(F)CCS | – | inactive
O=C(O)C(F)(F)C(F)(F)C(F)F | – | inactive
FC(F)(F)C(F)(F)C(F)(F)C(F)(F)C(F)(F)C(F)(F)C(F)(F)C(F)(F)F | – | inactive
O=C(O)C(F)(F)C(F)(F)F | – | inactive
FC(F)(F)C(F)(F)C(F)(F)C(F)(F)C(F)(F)CCI | 30.4 µM (active) | –
OCC(F)(F)C(F)(F)C(F)(F)C(F)F | – | inactive
O=C(Cl)C(F)(F)C(F)(F)C(F)(F)C(F)(F)C(F)(F)C(F)(F)C(F)(F)C(F)(F)F | 10 µM (active) | –
O=C(O)C(F)(F)C(F)(F)C(F)(F)C(F)(F)C(F)(F)C(F)(F)C(F)(F)C(F)(F)C(F)(F)C(F)(F)C(F)(F)C(F)(F)C(F)(F)F | – | inactive

SMILES | AC50 | outcome
N=C(N)C(F)(F)C(F)(F)C(F)(F)C(F)(F)C(F)(F)C(F)(F)C(F)(F)F | – | inactive
O=C(O)C(F)(OC(F)(F)C(F)(OC(F)(F)C(F)(OC(F)(F)C(F)(F)C(F)(F)F)C(F)(F)F)C(F)(F)F)C(F)(F)F (stereo not given) | – | inactive
C=C(C)C(=O)OCC(F)(F)C(F)(F)C(F)(F)F | – | inactive
O=S(=O)(O)C(F)(F)C(F)(F)C(F)(F)C(F)(F)C(F)(F)C(F)(F)C(F)(F)F | 25.8 µM (active) | –
C=CC(=O)OCC(F)(F)C(F)(F)C(F)(F)C(F)(F)C(F)(F)C(F)(F)C(F)(F)F | – | inactive
FC(F)(I)C(F)(F)C(F)(F)C(F)(F)I | 24.3 µM (active) | –
C=CC(F)(F)C(F)(F)C(F)(F)C(F)(F)C(F)(F)C(F)(F)C(F)(F)C(F)(F)F | – | inactive
O=C(O)C(F)(F)C(F)(F)C(F)(F)F | – | inactive
O=C(O)C(F)(F)C(F)(F)C(F)(F)C(F)(F)C(F)(F)C(F)(F)C(F)(F)C(F)(F)C(F)(F)C(F)F | 14.9 µM (active) | –
O=C(O)C(F)(F)C(F)(F)OC(F)(F)F | – | inactive
CCCCCCCCC(F)(F)C(F)(F)C(F)(F)C(F)(F)C(F)(F)C(F)(F)F | – | inactive
OCC(F)(F)C(F)(F)C(F)(F)C(F)(F)C(F)(F)C(F)F | – | inactive
FC(F)(F)C(F)(F)C(F)(F)C(F)(F)C(F)(F)C(F)(F)CCS | – | inactive
O=C(O)C(F)(F)C(F)(F)C(F)(F)C(F)(F)C(F)(F)C(F)(F)C(F)(F)C(F)(F)Cl | 36.6 µM (active) | –
OCCCC(F)(F)C(F)(F)C(F)(F)F | – | inactive
O=C(O)C=C(C(F)(F)F)C(F)(F)F | – | inactive
FC(F)(F)C(F)(F)C(F)(F)C(F)(F)C(F)(F)C(F)(F)C(F)(F)Br | – | inactive
OCC(F)(F)C(F)(F)C(F)(F)C(F)(F)C(F)(F)C(F)(F)F | 84.7 µM (active) | –
FC(F)(Br)C(F)(F)C(F)(F)C(F)(F)C(F)(F)C(F)(F)Br | – | inactive
NC(=O)C(F)(F)C(F)(F)C(F)(F)C(F)(F)F | – | inactive
